{"source": "PubChem BioAssay (EPA / NIEHS)", "note": "The source holds several records for some structures; these can differ, active in one and inactive in another. Active and inactive are the calls of the source. Rule for the calls: active = hit-call score of the fitted dose curve at least 0.9, where 1 is the maximum; inactive = score below 0.9.", "data": [{"read-out": "CD38, CD38 (gene 952)", "assay": "BSK_SAg_CD38: BioMAP Diversity Plus: SAg Assay for CD38 Biomarker Activity (AID 2283087)", "conditions": "primary human HUVEC with PBMC; actives raise or lower the signal", "procedure": "BSK_SAg is a cell-based, multiplexed-readout assay that uses umbilical vein endothelium and peripheral blood mononuclear cells, a human vascular primary cell co-culture, with measurements taken at 24 hours after chemical dosing in a 96-well plate.BSK_SAg_CD38 is one of 10 assay component(s) measured or calculated from the BSK_SAg assay. It is designed to make measurements of enzyme-linked immunosorbent assay, a form of binding reporter, as detected with fluorescence intensity signals by Enzyme-linked immunosorbent assay technology.Data from the assay component BSK_SAg_CD38 was analyzed into 1 assay endpoint. This assay endpoint, BSK_SAg_CD38, was analyzed with bidirectional fitting relative to DMSO as the negative control and baseline of activity. Using a type of binding reporter, gain or loss-of-signal activity can be used to understand changes in the signaling as they relate to the gene CD38. Furthermore, this assay endpoint can be referred to as a primary readout, because this assay has produced multiple assay endpoints where this one serves a signaling function. To generalize the intended target to other relatable targets, this assay endpoint is annotated to the cytokine intended target family, where the subfamily is other cytokine.\nThe levels of cell surface (or secreted, indicated by the prefix \"s\") biomarker endpoints were measured by ELISA. Overt cytotoxicity to cells in confluent adherent cultures (all systems other than the BT system) was assessed by measuring total protein levels using sulforhodamine B (SRB) staining in parallel cultures at the time of biomarker measurements, indicated as SRB endpoints. For proliferation assays for adherent cell types, individual cell types are cultured at sub-confluence and relative cell numbers quantified by SRB staining at time points optimized for each system (48 h: 3C and CASM3C systems; 72 h: BT and HDF3CGF systems; 96 h: SAg system). SRB was performed by staining cells with 0.1% SRB after fixation with 10% TCA and reading wells at 560 nm.Viability and proliferation of PBMC (T cells) was quantified by Alamar Blue reduction for the SAg and BT systems. For PBMC viability (referred to as PBMC Cytotoxicity within the assay endpoint names), cells were plated (75,000/well in a 96-well plate) and then chemical samples added for 1 h before addition of activators, SEB and TSST-1 (20 ng/mL final concentration each). Cells were incubated for 90 h. Then, Alamar Blue (20 uL/well) (Invitrogen, Cat DAL1100) was added for 6 h, and the plates were read with a fluorescence microplate reader at 546/580 nm (excitation/emission). For PBMC proliferation, cells were plated and activated as above but incubated for only 16 h prior to addition of Alamar Blue. Plates were read after 6 h.", "values": [{"smiles": "COC(=O)CC(=O)OC", "outcome": "inactive"}, {"smiles": "COc1cccc(-c2ccc(/C=C\\CN3CCCCCC3)cc2Cl)c1", "AC50": "29.1 µM (active)"}, {"smiles": "Cc1[nH]cnc1C[C@H]1CCc2c(C)c3ccccc3n2C1=O", "AC50": "31.2 µM (active)"}, {"smiles": "COCCOc1cc2cc(C(=O)NC3CCN(C(C)C)CC3)n(CC(=O)Nc3ccc(Cl)cn3)c2cn1", "outcome": "inactive"}, {"smiles": "O=C(O)c1cc(N=Nc2ccc(S(=O)(=O)Nc3ccccn3)cc2)ccc1O", "outcome": "inactive"}, {"smiles": "Cc1c(-c2cccnc2)c2ccccc2n1CCCCC(=O)O", "outcome": "inactive"}, {"smiles": "O=c1n(CC2CO2)c(=O)n(CC2CO2)c(=O)n1CC1CO1", "note": "(stereo not given)", "AC50": "18.5 µM (active)"}, {"smiles": "O=C(CCCCCCCCc1cccnc1)N1CCC(C=C(c2ccccc2)c2ccccc2)CC1", "AC50": "8.97 µM (active)"}, {"smiles": "O=C1CCCCCN1", "outcome": "inactive"}, {"smiles": "COc1ccc(-n2nc(C(F)F)cc2-c2ccc(S(C)=O)cc2)cc1", "note": "(stereo not given)", "outcome": "inactive"}, {"smiles": "CC(C)CCCCCCOC(=O)c1ccc(C(=O)OCCCCCCC(C)C)c(C(=O)OCCCCCCC(C)C)c1", "outcome": "inactive"}, {"smiles": "CC1=CC(=O)CC(C)(C)C1", "outcome": "inactive"}, {"smiles": "C1N2CN3CN1CN(C2)C3", "outcome": "inactive"}, {"smiles": "CC/C(=C\\C(=N/O)C(N)=O)C(C)[N+](=O)[O-]", "note": "(stereo not given)", "outcome": "inactive"}, {"smiles": "Cn1cnc([N+](=O)[O-])c1Sc1ncnc2nc[nH]c12", "AC50": "12.1 µM (active)", "outcome": "inactive"}, {"smiles": "CC1(C)C(=O)N(Br)C(=O)N1Br", "outcome": "inactive"}, {"smiles": "CCNc1ccccc1", "outcome": "inactive"}, {"smiles": "CCCN(C1CCN(C(=O)C2CCNCC2)CC1)[C@@H]1CCc2ccc(OC)cc2C1", "outcome": "inactive"}, {"smiles": "CCCCC(CC)COC(=O)c1ccc(C(=O)OCC(CC)CCCC)cc1", "note": "(stereo not given)", "outcome": "inactive"}, {"smiles": "O=P(OC(CCl)CCl)(OC(CCl)CCl)OC(CCl)CCl", "AC50": "30 µM (active)"}, {"smiles": "On1ccccc1=S", "AC50": "12.2 µM (active)"}, {"smiles": "CC(C)=CCCC(C)CCO", "note": "(stereo not given)", "outcome": "inactive"}, {"smiles": "CC(C)=CCC/C(C)=C\\CO", "outcome": "inactive"}, {"smiles": "Cc1ccc(C)c(O)c1", "outcome": "inactive"}, {"smiles": "CNCc1ccc(NC(=O)c2c[nH]c3c2C(=O)CCC3)cc1", "outcome": "inactive"}, {"smiles": "O=C1CCC(N2C(=O)c3ccccc3C2=O)C(=O)N1", "note": "(stereo not given)", "outcome": "inactive"}, {"smiles": "CC(=O)OC[C@H]1O[C@@](COC(C)=O)(O[C@H]2O[C@H](COC(C)=O)[C@@H](OC(C)=O)[C@H](OC(C)=O)[C@H]2OC(C)=O)[C@@H](OC(C)=O)[C@@H]1OC(C)=O", "outcome": "inactive"}, {"smiles": "CC[C@H]1CC[C@H](NCc2cc3c(cc2OC)[C@H]2C[C@H]2C(=O)N3C)[C@H](c2ccccc2)N1", "outcome": "inactive"}, {"smiles": "CCCCCCCCO", "outcome": "inactive"}, {"smiles": "CCC(C)(C)C(=O)O[C@H]1C[C@@H](C)C=C2C=C[C@H](C)[C@H](CC[C@@H]3C[C@@H](O)CC(=O)O3)[C@H]21", "AC50": "24.9 µM (active)"}, {"smiles": "Cc1ccc(O)cc1", "outcome": "inactive"}, {"smiles": "CCCCCCCCCCCCc1ccccc1", "outcome": "inactive"}, {"smiles": "CN(C)c1ccc(N=NS(=O)(=O)O)cc1", "outcome": "inactive"}, {"smiles": "COC(=O)c1c(Cl)c(Cl)c(C(=O)OC)c(Cl)c1Cl", "outcome": "inactive"}, {"smiles": "O=C(O)CC(O)C(=O)O", "note": "(stereo not given)", "outcome": "inactive"}, {"smiles": "CC[C@H](C)C(=O)O[C@H]1C[C@@H](C)C=C2C=C[C@H](C)[C@H](CC[C@@H]3C[C@@H](O)CC(=O)O3)[C@H]21", "AC50": "29.8 µM (active)"}, {"smiles": "C[C@](N)(Cc1ccc(O)c(O)c1)C(=O)O", "outcome": "inactive"}, {"smiles": "O=C(O)c1cccc(Oc2ccccc2)c1", "outcome": "inactive"}, {"smiles": "Cc1ccc(S(=O)(=O)O)cc1C", "outcome": "inactive"}]}]}
